Screening results: PubChem, National Center for Advancing Translational Sciences (NCATS)
A selection: hits, their analogues and other compounds. The true share with any hit is near 9.4%.
Pf growth 96h: P. falciparum growth inhibition at 96 hour, primary screen for plastid delayed-death inhibitors | Potency, µM (doses to about 28.7 µM), inactives show top-dose activity change, negative = inhibition, most hits filed as inhibitors | hit rate 6.9% among 320,000 | P. falciparum luciferase reporter growth, 96 h; further: on the % scale 0 is the no-effect control and ±100 the full control effect
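Compounds incubated with erythrocytes infected by luciferase-expressing P. falciparum (2% hematocrit, 0.05% parasitemia final) for 96 hours, 37 C in 5% CO2. Growth inhibition scored as decreased luciferase luminescence.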
SARS PLpro yeast: SARS-CoV PLP inhibition in yeast. hit rate 0.19% among 330,000. S. cerevisiae expressing SARS-CoV PLpro, growth rescue. Potency, µM (series often up to 32.9 µM), without a hit: at the highest dose activity, positive = growth rescue, hits mostly activators; calls by dose curve; further: 0% is about no effect; nearly all actives have a fitted effect of over 55% in size
AMA1-RON2 inh: inhibitors of Plasmodium falciparum AMA1-RON2 interaction; hit rate 0.2% among 360,000; AlphaScreen AMA1-biotinylated RON2 peptide binding; Potency, µM (highest dose often 58.2 µM), for the others: top-dose activity change, negative = inhibition, hits mostly inhibitors;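 further: 0% = vehicle wells and -100% = peptide control; nearly all actives have a fitted effect of over 45% in size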
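AMA1 (3D7) with his tag at 25 nM final met compounds first, then biotinylated RON2 peptide at 25 nM; detection used donor plus acceptor beads, 10 µg/mL apiece, read by AlphaScreen after 30 min at room temperature.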
Pf growth 48h: inhibits P. falciparum growth in the first generation, 48 h | P. falciparum luciferase growth in erythrocytes, 48 h | Potency, µM (series often up to 28.7 µM), without a hit: top-dose activity change, negative = inhibition, actives largely listed as inhibitors | hit rate 5.9% among 310,000 | AID 504832; further: on the % scale 0 is the no-effect control and ±100 the full control effect
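Compounds are pin-transferred into medium, infected erythrocytes (2% hematocrit, 0.1% parasitemia final) are added, and plates sit one parasite generation at 37 C in 5% CO2. Detection reagent is then added and luminescence measured.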
* hit, by the source's call; i = inactive; ? = inconclusive; · = no result shown; [ ] = dose if it differs, or a comment. Unless noted, the call rests on the fitted dose curve; in most records, active means well fitted curve in the direction sought with a large enough effect; inconclusive means small, poorly fitted or top-dose-only effect, or another doubt; inactive means no such curve, though single readings can be large; an effect the other way counts as inactive or inconclusive. Potency means the concentration at half of the fitted maximal effect.

SMILES	Pf growth 96h	SARS PLpro yeast	AMA1-RON2 inh	Pf growth 48h
NC(=O)CCCCC1CCSS1 (stereo not given)	11µM*	·	·	?
O=c1cccc2n1CC1CC2CN(S(=O)(=O)c2cc(Cl)ccc2Cl)C1 (stereo not given)	-19%	-5%	-3%	?
CCc1ccc(NC(=O)C2CCN(c3c(N4CCCC4)c(=O)c3=O)CC2)cc1	17%	8%	4%	1%
COc1ccc(OC)c(CNn2c(-c3cccc(C)c3)nc3ccccc3c2=O)c1	8.3µM*	-18%	-8%	·
Cn1c(=O)c([N+](=O)[O-])c(NCc2ccccc2)c2ccccc21	8.3µM*	-6%	-1%	0%
Cc1sc2nc(SCC(=O)c3cc(C)n(CC4CCCO4)c3C)n(C(C)C)c(=O)c2c1C (stereo not given)	8.3µM*	?	-2%	?
O=C(Nc1ccccc1Cl)C1CC(=O)N(c2ccccc2)C1 (stereo not given)	0%	0%	-4%	?
Cc1ccc2c(c1)nnn2C1CCN(CC(=O)N(c2ccccc2)c2ccccc2)CC1	12µM*	0%	-7%	6.6µM*
O=C(Nc1ccc(Cl)c(S(=O)(=O)N2CCOCC2)c1)c1ccc(OCC2CCCO2)cc1 (stereo not given)	4.1µM*	4%	-6%	12µM*
Oc1ccc(Br)cc1-c1cc(-c2ccc(Cl)cc2)n[nH]1	·	-10%	87%	1.2µM*
Cc1ccc(OCC(O)Cn2c3ccccc3c3ccccc32)cc1 (stereo not given)	?	-39%	16%	9.3µM*
CC(=O)c1cccc(NC(=O)N2CCc3ccccc3C2)c1	-14%	1%	0%	100%
CC(C)N(Cc1ccccc1)C(=O)COC(=O)C1CCN(c2ccc(C(F)(F)F)cn2)CC1	0%	3%	-11%	0%
Cc1nn(C)c(Oc2ccccc2)c1CCNC(=O)CCl	10µM*	1%	-1%	?
CCN(CC)c1ccc(/C=N/N(c2ccccc2)c2ccccc2)c(O)c1	7.4µM*	-24%	-27%	?
Cn1cc(C(=O)N2CCN(c3ccccn3)CC2)c(=O)c2cc(S(=O)(=O)N3CCOCC3)ccc21	154%	-2%	-3%	9%
COc1cc2c3c(c1)c(N=NC(N)=S)c(O)n3C(C)(C)C=C2C	6.6µM*	1%	20%	10µM*
Cc1ccc2c(c1)nnn2C1CCN(S(=O)(=O)c2ccc(C(=O)NC3CCCC3)cc2)CC1	·	2%	-3%	?
S=C(NCCc1c[nH]c2ccccc12)NC1CCCCC1	-2%	17%	-14%	23%
COc1ccccc1N(C)S(=O)(=O)c1ccc(C(=O)NCC2CCCCC2)cc1	?	-7%	1%	13µM*
CCn1c(CCCNC(=O)c2ccco2)nc2ccccc21	13%	-2%	0%	-25%
COC(=O)c1ccc2c(=O)[nH]c(CN3c4ccccc4CC3C)nc2c1 (stereo not given)	3.3µM*	4%	41%	?
COc1ccc(-c2csc(NC(=O)c3cccc(N4C(=O)CCC4=O)c3)n2)cc1C	-18%	-1%	-15%	-5%
COc1ccc(-n2c(COc3cccc(C)c3)n[nH]c2=S)cc1	-13%	-2%	96%	-21%
Cc1cccc(OCC(=O)Nc2cc(C)ccc2O)c1	?	-10%	5%	12µM*
SMILES	Pf growth 96h	SARS PLpro yeast	AMA1-RON2 inh	Pf growth 48h
COc1ccc(-c2nnc(SCC(=O)NC(C)c3ccccc3)o2)cc1 (stereo not given)	10µM*	-8%	-1%	1%
Cc1ccc(NC(=O)C(C)N2CCc3ccccc3C2)cc1 (stereo not given)	28%	-2%	18%	23%
O=C(Nc1ccc(Cl)cc1C(=O)NCc1cccnc1)c1ccc(Cl)cc1Cl	3.3µM*	10%	13%	8.3µM*
COc1cccc2c1cc1c(=O)n(CC(=O)NCCCN3CCN(C)CC3)nc(C)n12	23%	-1%	0%	-10%
CCOC(=O)N1CCN(C(=O)CC(=O)Nc2ccc3nc4n(c(=O)c3c2)CCCCC4)CC1	7%	-3%	-1%	5.9µM*
COc1ccc(/C=N/NC(=O)c2cccc([N+](=O)[O-])c2)cc1OC	-25%	0%	15%	8%
O=C(NCCn1cc(SCC(=O)N2CCOCC2)c2ccccc21)c1c(F)cccc1F	?	0%	-9%	-18%
O=C(Nc1ccc(S(=O)(=O)NC2=NCCCCC2)cc1)c1ccc([N+](=O)[O-])s1	13µM*	-20%	-1%	10µM*
Cc1ccc(C(=O)OC(C)C(=O)Nc2ccc(Cl)cn2)s1 (stereo not given)	33%	-3%	13%	-6%
CCCCc1cc(=O)oc2cc(C)c(CN3CCCC3)c(O)c12	105%	0%	-11%	4.1µM*
O=C(Cc1ccc([N+](=O)[O-])cc1)Nc1ccc2c(c1)OCO2	-43%	-5%	-12%	-12%
CCOc1ccc(CN(C)C(=O)c2cc(S(=O)(=O)N3CCCC3)ccc2C)cc1	?	2%	-3%	12µM*
CCn1c(SCC(=O)Nc2cc(C)on2)nc2sc(C)c(C)c2c1=O	12µM*	1%	·	11%
CCCCCNC(=O)c1ccc2c(=O)n(CC3CCCO3)c(=S)[nH]c2c1 (stereo not given)	-23%	2%	53%	?
COc1cc(CN2CCC(Cc3ccccc3)CC2)cc(OC)c1OC	9.3µM*	15%	-23%	?
CCOc1cccc(CN2CCCC(N3CCN(c4cccc(Cl)c4)CC3)C2)c1O (stereo not given)	3.7µM*	?	-1%	?
CCOc1ccc2nc3cc(NCc4ccc(OC)cc4)ccc3c(N)c2c1	2.6µM*	-2%	0%	2.3µM*
Cc1nn(CC(=O)N(C)C2CCC(C)CC2)c(C)c1S(=O)(=O)N(C)C (stereo not given)	?	-2%	-3%	-4%
COC(=O)[C@]1(Cc2ccccc2)N[C@H](c2ccc(-c3ccc(OC)cc3)cc2)[C@@H]2C(=O)N(C)C(=O)[C@@H]21	?	-6%	0%	?
CC(=O)N1C=CN(C(C)=O)C(c2cn(C)c3ccccc23)C1c1cn(C)c2ccccc12 (stereo not given)	80%	1%	-16%	3.3µM*
Cc1sc2nc(C3CCCCC3)nc(SCC(=O)N3CC(=O)Nc4ccccc43)c2c1C	4.7µM*	0%	-1%	?
CCOc1[nH]n(-c2ccccc2)c(=O)c1C=NCc1cccnc1	19µM*	-7%	6%	?
COc1cc(C2=NOC(C(=O)Nc3ccc4c(c3)OCO4)C2)cc(OC)c1OC (stereo not given)	13%	-2%	42%	2.9µM*
OCC#CCSc1nnc(-c2ccncc2)o1	0.29µM*	10%	8%	16%
Cc1ccc(C2c3[nH]c4ccccc4c3C[C@H]3C(=O)N(c4ccccc4C(=O)NCCN4CCOCC4)C(=O)N23)cc1 (stereo not given in full)	?	-3%	-13%	15µM*
CN(C)S(=O)(=O)c1ccc(Cl)c(NC(=O)CN2CCCCCC2)c1	-1%	0%	0%	?
